In the supplement of paper PMC11732987, “Enantioselective OTUD7B fragment discovery through chemoproteomics screening and high-throughput optimisation” (Communications Chemistry, 2025):

Assays:
Assay in all cases: log2 ratio of Biotin-Ahx-Ub-VS probe labelling (fragment/DMSO); higher = less target engagement (more negative = stronger competition), active = hit call of the paper (q ≤ 0.05, log2 ratio ≤ -1)
Details in all cases: compound concentration: 200 uM; treatment time: 3 h
ALG13 = biological target: T1, ALG13 (UniProt Q9NP73)
T1 sequence (whole entry): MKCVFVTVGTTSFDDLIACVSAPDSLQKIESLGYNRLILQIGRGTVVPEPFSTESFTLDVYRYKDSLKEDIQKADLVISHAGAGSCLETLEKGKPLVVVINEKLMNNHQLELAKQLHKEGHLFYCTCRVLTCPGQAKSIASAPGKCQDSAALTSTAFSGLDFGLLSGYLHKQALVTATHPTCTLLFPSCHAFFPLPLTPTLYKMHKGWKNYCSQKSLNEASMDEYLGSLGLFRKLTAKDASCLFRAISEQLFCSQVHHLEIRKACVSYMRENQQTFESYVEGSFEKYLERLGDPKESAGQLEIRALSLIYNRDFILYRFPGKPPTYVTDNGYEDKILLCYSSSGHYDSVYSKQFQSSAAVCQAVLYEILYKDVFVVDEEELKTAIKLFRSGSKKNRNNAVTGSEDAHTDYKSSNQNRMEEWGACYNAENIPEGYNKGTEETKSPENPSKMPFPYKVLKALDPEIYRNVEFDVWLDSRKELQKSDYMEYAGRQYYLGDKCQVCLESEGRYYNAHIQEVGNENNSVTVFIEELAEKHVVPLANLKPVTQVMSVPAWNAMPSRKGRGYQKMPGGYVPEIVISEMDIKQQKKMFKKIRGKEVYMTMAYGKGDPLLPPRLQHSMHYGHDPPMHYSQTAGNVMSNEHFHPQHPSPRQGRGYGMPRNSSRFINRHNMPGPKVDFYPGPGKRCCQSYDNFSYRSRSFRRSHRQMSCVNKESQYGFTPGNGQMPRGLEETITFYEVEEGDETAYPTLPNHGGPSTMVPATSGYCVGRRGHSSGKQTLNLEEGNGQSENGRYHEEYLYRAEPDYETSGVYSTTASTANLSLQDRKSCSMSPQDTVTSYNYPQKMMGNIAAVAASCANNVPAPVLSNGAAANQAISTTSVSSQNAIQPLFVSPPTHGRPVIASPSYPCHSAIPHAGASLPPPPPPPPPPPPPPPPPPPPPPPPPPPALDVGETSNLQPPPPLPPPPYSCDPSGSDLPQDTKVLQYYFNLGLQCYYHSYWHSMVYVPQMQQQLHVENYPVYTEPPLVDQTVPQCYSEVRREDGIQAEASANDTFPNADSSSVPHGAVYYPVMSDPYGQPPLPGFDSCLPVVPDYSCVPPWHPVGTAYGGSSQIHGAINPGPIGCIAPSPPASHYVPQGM
Method in brief: (§1)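 Fragment (200 µM) or vehicle was incubated for 3 h with triplicate HEK293T lysate samples of 495 µg, which were then treated with Biotin-Ahx-Ub-VS at 0.5 µM final for 1 h. Labelled DUBs were enriched on NeutrAvidin, digested with LysC and trypsin, and analysed by diaPASEF LC-MS/MS. Values are average log2 fragment/vehicle ratios from an unpaired t-test on global-median-normalised Spectronaut label-free quantities, using proteins with ≥2 unique peptides.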

ATXN3 = ATXN3 (UniProt P54252)
Sequence of ATXN3 (P54252 whole entry): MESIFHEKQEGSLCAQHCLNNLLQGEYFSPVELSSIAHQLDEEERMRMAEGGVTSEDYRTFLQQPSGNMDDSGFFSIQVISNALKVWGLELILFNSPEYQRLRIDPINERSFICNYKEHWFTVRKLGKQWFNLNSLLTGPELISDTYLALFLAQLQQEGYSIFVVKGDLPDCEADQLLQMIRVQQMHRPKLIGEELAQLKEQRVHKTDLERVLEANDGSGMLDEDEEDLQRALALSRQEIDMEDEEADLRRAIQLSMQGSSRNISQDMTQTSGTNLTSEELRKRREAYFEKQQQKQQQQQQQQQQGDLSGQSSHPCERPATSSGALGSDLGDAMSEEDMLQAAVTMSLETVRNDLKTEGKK
Method in brief: as §1

BAP1 = biological target: T2, BAP1 (UniProt Q92560)
T2 sequence (whole entry): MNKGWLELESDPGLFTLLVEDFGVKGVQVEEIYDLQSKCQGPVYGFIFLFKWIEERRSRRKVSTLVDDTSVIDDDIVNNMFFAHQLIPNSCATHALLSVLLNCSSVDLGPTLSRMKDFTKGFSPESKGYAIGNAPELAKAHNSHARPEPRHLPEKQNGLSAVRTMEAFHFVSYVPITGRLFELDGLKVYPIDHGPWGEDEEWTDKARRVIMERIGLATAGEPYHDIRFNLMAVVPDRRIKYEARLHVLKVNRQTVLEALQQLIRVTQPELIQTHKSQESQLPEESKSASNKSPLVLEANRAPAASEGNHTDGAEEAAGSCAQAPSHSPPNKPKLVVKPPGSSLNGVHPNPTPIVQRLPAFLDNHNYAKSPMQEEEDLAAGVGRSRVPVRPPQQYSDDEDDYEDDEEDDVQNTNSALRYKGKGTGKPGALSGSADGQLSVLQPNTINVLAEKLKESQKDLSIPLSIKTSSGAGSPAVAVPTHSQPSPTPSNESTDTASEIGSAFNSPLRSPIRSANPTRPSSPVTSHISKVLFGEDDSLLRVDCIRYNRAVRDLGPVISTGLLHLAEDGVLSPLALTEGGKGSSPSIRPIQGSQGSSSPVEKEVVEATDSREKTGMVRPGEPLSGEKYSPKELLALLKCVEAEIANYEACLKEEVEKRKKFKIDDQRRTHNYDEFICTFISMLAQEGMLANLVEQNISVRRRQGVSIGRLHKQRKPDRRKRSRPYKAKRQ
Method in brief: as §1

EIF3F = EIF3F (UniProt O00303)
Sequence of EIF3F (O00303 whole entry): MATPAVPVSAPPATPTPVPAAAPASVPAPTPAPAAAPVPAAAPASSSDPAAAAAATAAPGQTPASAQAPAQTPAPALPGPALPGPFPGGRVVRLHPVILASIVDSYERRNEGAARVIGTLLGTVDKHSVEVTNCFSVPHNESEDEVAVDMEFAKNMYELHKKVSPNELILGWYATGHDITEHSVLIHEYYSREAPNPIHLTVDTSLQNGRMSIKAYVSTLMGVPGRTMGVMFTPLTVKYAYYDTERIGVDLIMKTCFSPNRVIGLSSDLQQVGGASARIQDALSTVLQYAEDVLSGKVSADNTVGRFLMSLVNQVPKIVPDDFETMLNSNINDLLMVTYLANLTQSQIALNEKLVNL
Method in brief: as §1

EIF3H = EIF3H (UniProt O15372)
Sequence of EIF3H (O15372 whole entry): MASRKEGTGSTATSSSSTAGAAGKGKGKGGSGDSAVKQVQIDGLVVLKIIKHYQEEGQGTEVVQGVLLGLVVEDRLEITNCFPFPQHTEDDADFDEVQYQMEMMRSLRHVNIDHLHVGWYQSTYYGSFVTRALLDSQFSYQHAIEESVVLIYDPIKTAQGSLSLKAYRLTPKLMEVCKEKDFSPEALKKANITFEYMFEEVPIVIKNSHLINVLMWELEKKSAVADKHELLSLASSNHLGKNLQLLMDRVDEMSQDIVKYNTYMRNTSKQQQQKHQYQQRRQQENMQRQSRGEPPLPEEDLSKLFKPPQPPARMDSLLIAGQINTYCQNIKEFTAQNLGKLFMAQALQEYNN
Method in brief: as §1

FAM105A = biological target: T3, FAM105A (UniProt Q9NUU6)
T3 sequence (whole entry): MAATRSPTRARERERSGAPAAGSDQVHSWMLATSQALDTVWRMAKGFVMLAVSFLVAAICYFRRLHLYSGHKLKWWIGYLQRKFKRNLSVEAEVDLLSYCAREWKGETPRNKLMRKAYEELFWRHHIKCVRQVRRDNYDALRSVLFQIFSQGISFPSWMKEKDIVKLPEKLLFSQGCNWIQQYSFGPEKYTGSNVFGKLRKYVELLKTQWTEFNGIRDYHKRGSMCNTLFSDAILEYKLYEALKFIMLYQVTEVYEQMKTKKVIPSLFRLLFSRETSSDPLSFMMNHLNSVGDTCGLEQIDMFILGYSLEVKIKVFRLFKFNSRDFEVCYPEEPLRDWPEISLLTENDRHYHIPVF
Method in brief: as §1

OTUB1 = OTUB1 (UniProt Q96FW1)
Sequence of OTUB1 (Q96FW1 whole entry): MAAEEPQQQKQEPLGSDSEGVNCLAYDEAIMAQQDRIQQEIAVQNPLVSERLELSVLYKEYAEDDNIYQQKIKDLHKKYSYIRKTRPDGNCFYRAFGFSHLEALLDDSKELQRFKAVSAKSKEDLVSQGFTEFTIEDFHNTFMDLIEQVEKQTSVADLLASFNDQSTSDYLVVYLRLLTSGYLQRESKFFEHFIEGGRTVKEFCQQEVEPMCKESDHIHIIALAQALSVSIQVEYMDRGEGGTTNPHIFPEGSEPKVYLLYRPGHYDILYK
Method in brief: as §1

OTUD4 = biological target: T4, OTUD4 (UniProt Q01804)
T4 sequence (whole entry): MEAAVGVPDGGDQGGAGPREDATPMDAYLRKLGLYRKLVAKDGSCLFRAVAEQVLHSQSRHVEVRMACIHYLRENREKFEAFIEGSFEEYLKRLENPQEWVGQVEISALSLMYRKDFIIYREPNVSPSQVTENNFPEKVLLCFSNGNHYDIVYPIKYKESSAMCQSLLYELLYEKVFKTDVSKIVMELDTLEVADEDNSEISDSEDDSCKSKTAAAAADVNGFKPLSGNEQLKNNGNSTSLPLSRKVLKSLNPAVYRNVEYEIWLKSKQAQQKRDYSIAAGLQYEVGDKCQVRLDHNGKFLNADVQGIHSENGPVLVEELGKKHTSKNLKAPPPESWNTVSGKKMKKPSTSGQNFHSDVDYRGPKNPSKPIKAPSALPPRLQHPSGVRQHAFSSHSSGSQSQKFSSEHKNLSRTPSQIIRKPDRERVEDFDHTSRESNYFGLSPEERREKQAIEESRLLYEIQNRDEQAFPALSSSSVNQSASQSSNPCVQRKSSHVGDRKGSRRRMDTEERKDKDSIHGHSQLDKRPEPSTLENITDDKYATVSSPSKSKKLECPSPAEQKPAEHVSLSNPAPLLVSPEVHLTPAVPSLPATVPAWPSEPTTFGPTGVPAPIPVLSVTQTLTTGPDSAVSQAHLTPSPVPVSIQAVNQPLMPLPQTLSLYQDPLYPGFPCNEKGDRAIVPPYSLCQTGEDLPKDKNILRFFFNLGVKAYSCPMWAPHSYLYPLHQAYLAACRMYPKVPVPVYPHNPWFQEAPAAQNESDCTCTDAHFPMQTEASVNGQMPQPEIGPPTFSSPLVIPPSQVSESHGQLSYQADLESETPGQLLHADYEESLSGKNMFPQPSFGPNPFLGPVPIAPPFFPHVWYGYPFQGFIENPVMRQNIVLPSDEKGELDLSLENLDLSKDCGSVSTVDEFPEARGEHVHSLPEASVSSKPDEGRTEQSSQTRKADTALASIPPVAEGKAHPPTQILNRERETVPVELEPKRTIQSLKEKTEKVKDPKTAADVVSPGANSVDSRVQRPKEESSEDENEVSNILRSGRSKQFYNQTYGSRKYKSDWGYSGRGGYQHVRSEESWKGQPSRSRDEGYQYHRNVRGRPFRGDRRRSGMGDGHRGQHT
Method in brief: as §1

OTUD5 = biological target: T5, OTUD5 (UniProt Q96G74)
T5 sequence (whole entry): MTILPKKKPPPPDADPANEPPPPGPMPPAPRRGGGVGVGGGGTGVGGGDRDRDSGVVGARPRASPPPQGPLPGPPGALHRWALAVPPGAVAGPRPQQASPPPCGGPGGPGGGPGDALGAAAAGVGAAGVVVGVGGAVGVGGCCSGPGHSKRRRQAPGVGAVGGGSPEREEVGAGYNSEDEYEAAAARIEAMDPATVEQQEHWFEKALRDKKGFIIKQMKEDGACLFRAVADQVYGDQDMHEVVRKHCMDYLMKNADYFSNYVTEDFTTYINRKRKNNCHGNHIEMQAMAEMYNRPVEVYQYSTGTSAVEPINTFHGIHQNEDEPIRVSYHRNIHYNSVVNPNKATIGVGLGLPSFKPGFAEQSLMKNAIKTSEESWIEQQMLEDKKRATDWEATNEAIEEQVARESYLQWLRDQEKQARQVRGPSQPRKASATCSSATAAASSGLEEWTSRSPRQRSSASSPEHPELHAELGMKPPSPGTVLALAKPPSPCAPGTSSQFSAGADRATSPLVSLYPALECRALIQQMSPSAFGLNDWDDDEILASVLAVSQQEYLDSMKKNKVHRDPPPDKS
Method in brief: as §1

Measured: log2 ratio of Biotin-Ahx-Ub-VS probe labelling

NC(=O)C1CCCN(C(=O)CCl)C1 (centres undefined)
inactive: ALG13 0.0966 | ATXN3 -0.171 | BAP1 -0.437 | EIF3F -0.000958 | EIF3H 0.225 | FAM105A 0.217 | OTUB1 -0.301 | OTUD4 0.0344 | OTUD5 -0.159
